# Assay outcomes (PubChem BioAssay)
# The full list was thinned out, with hits kept by preference.
# PD-1 reverse act – activators reversing PD-1 mediated T-cell inhibition | primary human CD4 T cells, PD-L1 beads, CellTiter-Glo 96 h | activation, % (test concentration not listed) | 29,000 tested, under 10 active | AID 2316; call rule not given here;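 also: 0% = median vehicle wells and 100% = positive control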
# STK33 kin inh – inhibitors of human STK33 kinase; Q9BYT3; ADP-Glo luminescence, MBP substrate; 0.44% of 27,000 active; AID 2322; inhibition, % at 12.5 µM; in the data active = inhibition above about 20%
# Target sequence (Q9BYT3 whole entry, looked up): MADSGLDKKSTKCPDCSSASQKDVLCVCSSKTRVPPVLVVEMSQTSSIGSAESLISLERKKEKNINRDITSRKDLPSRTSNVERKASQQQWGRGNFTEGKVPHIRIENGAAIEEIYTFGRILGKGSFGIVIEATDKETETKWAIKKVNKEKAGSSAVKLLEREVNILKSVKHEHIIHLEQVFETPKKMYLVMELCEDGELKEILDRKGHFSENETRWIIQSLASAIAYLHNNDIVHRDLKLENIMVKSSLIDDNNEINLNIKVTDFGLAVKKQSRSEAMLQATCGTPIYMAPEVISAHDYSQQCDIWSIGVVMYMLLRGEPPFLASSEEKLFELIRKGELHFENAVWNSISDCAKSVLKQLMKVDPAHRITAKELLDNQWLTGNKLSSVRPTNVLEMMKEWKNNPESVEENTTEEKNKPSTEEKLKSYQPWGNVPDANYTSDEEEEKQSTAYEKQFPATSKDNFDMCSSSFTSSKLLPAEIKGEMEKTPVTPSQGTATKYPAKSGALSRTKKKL
# NOMO-1 viab – STK33 inhibitor candidate reducing NOMO-1 cell viability | 7.5% of 37,000 active | NOMO-1 AML viability, CellTiter-Glo luminescence, 72 h | AID 2330 | inhibition, % (test concentration not listed); in the data active = inhibition above about 80%
# * hit, by the source's call; ? = inconclusive; / = not tested or not shown.
SMILES,PD-1 reverse act,STK33 kin inh,NOMO-1 viab
O=C(NCCCN1CCCC1=O)c1cc(-c2ccccc2)nc2ccccc12,/,2.3,-26.9
CC(C)NC(=O)Nc1ccc2c(c1)C(=O)N([C@@H](C)CO)C[C@H](C)[C@H](CN(C)Cc1ccc(-c3ccccc3)cc1)O2,0.9,-2.3,8.5
O=C(Cc1ccccc1)NC1CCN(C(=O)c2cccs2)CC1,0.2,-0.3,14.5
Cc1ccc(S(=O)(=O)Nc2ccc3c(c2)CC(=O)N([C@H](C)CO)C[C@H](C)[C@H](CN(C)Cc2ccc4c(c2)OCO4)O3)cc1,1.3,1.3,31.4
COc1cccc(C(=O)NC(c2ccc(Cl)cc2)c2c(O)ccc3ccccc23)c1 (stereo not drawn),-2.0,-12.1,108.1*
Cc1cc(C(=O)CSc2nnc3ccccn23)c(C)n1Cc1ccccc1,/,0.9,17.3
C[C@@H]1CN([C@H](C)CO)C(=O)Cc2cc(NC(=O)Nc3ccc(F)cc3)ccc2O[C@@H]1CN(C)Cc1ccc(C(=O)Nc2ccccc2N)cc1,-1.2,/,97.3*
CCc1ccccc1NC(=O)Cn1c(-c2nonc2N)nc2ccccc21,/,6.5,21.4
CNS(=O)(=O)c1cc(-c2nnc(Nc3cccc(O)c3)c3ccccc23)ccc1C,/,0.1,18.1
C[C@@H]1CN([C@@H](C)CO)C(=O)c2cccc(NC(=O)c3nc4ccccc4s3)c2O[C@H]1CN(C)Cc1ccc(C(F)(F)F)cc1,-2.0,/,?
O=C(O)CCn1cc(C(F)(F)F)ccc1=O,-0.1,-2.3,-4.4
Cc1[nH]c2ccccc2c1C(=O)CCC(=O)O,/,-0.8,/
COc1cccc(C(=O)Nc2cccc(OCC(=O)O)c2)c1,-0.5,6.1,14.8
COC(=O)c1ccccc1NC(=O)C(C)Oc1ccc2c(C)cc(=O)oc2c1 (stereo not drawn),/,-1.3,89.4*
Cn1c(-c2nonc2NC(=O)c2ccccc2Br)nc2ccccc21,-0.4,8.8,29.0
C[C@H](CO)N1C[C@H](C)[C@H](CN(C)Cc2ccc(C(=O)O)cc2)Oc2c(NC(=O)NC3CCCCC3)cccc2C1=O,1.2,/,-13.9
Cc1cc(C(=O)Sc2cccc(C(F)(F)F)c2)nn1C(C)(C)C,-7.7,-1.6,55.3
COC(=O)c1cc(Br)ccc1NC(=O)COc1ccc(C(C)(C)C)cc1,0.9,1.3,40.4
CC1(C)Cc2c(sc3c2c(=O)n(-c2cccc(Cl)c2)c2nnc(SCC(=O)Nc4cccc(Cl)c4)n32)CO1,/,-2.9,70.4
Cc1c(O)cc(O)c2c1OC(c1ccccc1)CC2=O (stereo not drawn),-0.8,5.2,2.4
NC(=O)CN(Cc1ccc(Cl)c(Cl)c1)S(=O)(=O)c1ccc(Br)cc1,/,0.3,1.3
Cc1cccc(N(CC(=O)Nc2ccc(Cl)c(Cl)c2)S(C)(=O)=O)c1,-2.4,-0.7,36.7
C[C@@H]1CN([C@H](C)CO)C(=O)c2cccc(NC(=O)C3CCCCC3)c2O[C@H]1CN(C)CC1CCCCC1,-4.6,/,111.3*
CNC(=O)c1c(N)sc2c1CCCCC2,-1.2,/,126.3*
CC(C)NC(=O)Nc1ccc2c(c1)C(=O)N([C@H](C)CO)C[C@H](C)[C@H](CN(C)Cc1ccc(C(F)(F)F)cc1)OCCCC[C@@H](C)O2,1.7,-0.8,40.0
SMILES,PD-1 reverse act,STK33 kin inh,NOMO-1 viab
C[C@@H]1CN([C@H](C)CO)C(=O)c2cccc(NC(=O)Nc3ccccc3)c2O[C@@H]1CN(C)CC1CCCCC1,1.0,/,10.7
COc1ccc(NC(=O)Cc2c(OC)ccc3cc(Br)ccc23)c(OC)c1,-1.9,2.1,45.6
Cc1ccc(-c2nnc(SCC(=O)c3ccccc3)n2-c2ccccc2)cc1Cl,-3.1,5.4,16.5
CCc1ccc(C(=O)Oc2ccc(C#N)cc2)cc1,0.9,/,69.3
COc1ccc(C(=O)Nc2ccc(C(O)(C(F)(F)F)C(F)(F)F)cc2)cc1,0.5,-1.1,109.7*
Cc1cc2nc(Nc3nc4ccccc4c(=O)[nH]3)nc(C)c2cc1C,-4.0,-1.4,126.8*
C[C@H]1CN([C@@H](C)CO)C(=O)c2cccc(NC(=O)CCCCCC(=O)Nc3ccccc3N)c2O[C@H]1CN(C)Cc1ccc(Cl)c(Cl)c1,-0.3,/,119.9*
Cc1ccc(S(=O)(=O)Nc2ccc3c(c2)C(=O)N([C@@H](C)CO)C[C@H](C)[C@@H](CN(C)Cc2ccc(C(=O)Nc4ccccc4N)cc2)O3)cc1,-1.7,/,65.1
C[C@@H]1C[C@@H]2O[C@H]2/C=C/C=C\C(=O)Cc2c(Cl)c(O)cc(O)c2C(=O)O1,-7.2,-2.6,118.3*
O=C(NC(=S)NC12CC3CC(CC(C3)C1)C2)c1ccccc1,-2.3,/,25.7
C[C@@H]1CN([C@H](C)CO)C(=O)Cc2cc(NC(=O)Nc3ccc(C(F)(F)F)cc3)ccc2O[C@@H]1CN(C)Cc1ccc(C(=O)Nc2ccccc2N)cc1,-0.1,/,138.3*
Cc1cc(C(=O)Nc2cccc3c2O[C@@H](CN(C)Cc2ccc(C(=O)Nc4ccccc4N)cc2)[C@@H](C)CN([C@H](C)CO)C3=O)n(C)n1,-0.9,/,?
COC(=O)c1cc(NC(=S)NCc2cccnc2)cc(C(=O)OC)c1,-1.3,0.5,106.4*
CN(C)CCNc1cn[nH]c(=O)c1Cl,0.6,/,28.0
COc1ccc(C(=O)NCCCSc2nc(C(C)(C)C)cc(C(F)(F)F)n2)cc1,-0.7,-2.4,16.3
C[C@@H]1CN([C@H](C)CO)C(=O)c2cc(NC(=O)Nc3cccc4ccccc34)ccc2O[C@@H]1CN(C)Cc1ccc(-c2ccccc2)cc1,/,/,89.9*
Cc1ccc(S(=O)(=O)c2c(C)nn(C(C)(C)C)c2OC(=O)c2ccccc2Br)cc1,-2.3,1.6,105.1*
Nc1nc(SCC(=O)Nc2ccccc2C(F)(F)F)n[nH]1,0.7,-2.3,-1.6
Clc1ccc(OCCCCSc2ncccn2)cc1,0.7,0.8,-3.3
C[C@@H]1CCCCO[C@H](CN(C)CC2CCCCC2)[C@@H](C)CN([C@H](C)CO)C(=O)c2cc(NC(=O)c3ccncc3)ccc2O1,-1.9,-0.9,18.4
CS(=O)(=O)N(CC(=O)NC1CCCCCC1)c1ccc(F)cc1,-0.3,2.8,3.7
C[C@H]1CN([C@@H](C)CO)C(=O)c2cc(NC(=O)Nc3ccc(C(F)(F)F)cc3)ccc2O[C@@H]1CN(C)C(=O)NC1CCCCC1,0.6,1.4,-9.4
C[C@@H]1CN([C@@H](C)CO)C(=O)c2cccc(NC(=O)CCCCCC(=O)Nc3ccccc3N)c2O[C@H]1CN(C)S(=O)(=O)c1ccc(Cl)cc1,-2.8,/,94.6*
COC(=O)COc1cccc(NC(=O)c2ccc(Br)cc2)c1,-2.9,2.2,119.4*
Cc1ccc(N(CC(O)Cn2c3ccccc3c3ccccc32)S(C)(=O)=O)c(C)c1 (stereo not drawn),0.1,2.4,89.9*
SMILES,PD-1 reverse act,STK33 kin inh,NOMO-1 viab
Cc1nn(C(C)C(=O)Nc2cc(C(F)(F)F)ccc2Cl)c(C)c1[N+](=O)[O-] (stereo not drawn),-0.9,-2.1,24.6
COc1ccc2c(c1)OC/C(=C\c1ccc(OC)c(O)c1)C2=O,/,11.0,107.4*
O=C1CC(c2ccccc2)Oc2cc(O)cc(O)c21 (stereo not drawn),-2.3,0.4,10.0
C[C@H](CO)N1C[C@H](C)[C@H](CN(C)S(=O)(=O)c2ccc(Cl)cc2)Oc2ccc(NC(=O)Nc3ccc(C(F)(F)F)cc3)cc2CC1=O,-5.4,-0.1,133.6*
CC(=O)c1cccc(NC(=O)C(C)N2C(=O)c3ccccc3C2=O)c1 (stereo not drawn),/,-2.2,29.0
COc1ccc(/C=C/C(=O)CC(=O)/C=C/c2cccc(O)c2OC)cc1O,/,123.2*,114.7*
